# In the library only some 3.1% were active in any assay of this set; here they are far more common.
# PLK1 PBD block: PLK1 (human) polo-box domain binding inhibition; Plk1 PBD binding of FITC phosphopeptide, fluorescence polarization; AID 720504; P53350; Potency, µM, inactives show max response, negative = inhibition, hits mostly inhibitors; 360,000 tested, 2.8% active; further: potency means the concentration at half of the fitted maximal effect; series mostly up to about 57 µM; on the % scale 0 is the no-effect control and ±100 the full control effect; nearly all actives have a fitted effect of over 65% in size
# Vif-APOBEC3G blk: blocks the Vif interaction with human APOBEC3G. Q9HC16. Potency, µM (titrated, usually from 46.1 µM), inactives show top-dose activity, negative = active, hits mostly inhibitors. HeLa A3G-eYFP + Vif (tagged APOBEC3G with the HIV-1 protein that degrades it), YFP fluorescence, overnight. AID 602310. 410,000 tested, 0.076% active; further: potency means the concentration at half of the fitted maximal effect; on the % scale 0 is the no-effect control and ±100 the full control effect; nearly all actives have a fitted effect of over 60% in size
#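 Read-out is eYFP fluorescence (Ex 488/Em 500-530) from Vif-expressing HeLa A3G-eYFP cells; more signal means A3G escaped Vif-mediated degradation. Cells plated overnight, compound pinned in, incubated overnight at 37 deg C.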
# Vif-APOBEC3F blk: blocks the Vif interaction with APOBEC3F; HeLa A3F-eYFP + Vif (tagged APOBEC3F with the HIV-1 protein that degrades it), YFP fluorescence increase; 390,000 tested, 0.2% active; Potency, µM (series often up to 46.1 µM), for the others: top-dose activity, negative = active; further: potency means the concentration at half of the fitted maximal effect; % of control where 0% means no effect; nearly all actives have a fitted effect of over 65% in size
#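 Fluorescence increase (Ex 488/Em 500-530) after overnight compound treatment at 37 deg C flags inhibition of Vif-driven A3F-eYFP loss in stable HeLa A3F-eYFP/Vif cells seeded overnight beforehand.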
# VDR inhibitor: blocks the human vitamin D receptor; P11473; VDR-SRC2-3 peptide fluorescence polarization, 2 h; Potency, µM, inactives show max response, negative = inhibition, hits mostly inhibitors; 400,000 tested, 0.93% active; further: potency means the concentration at half of the fitted maximal effect; on the % scale 0 is the no-effect control and ±100 the full control effect
#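 VDR–SRC2-3 interaction, FP format. Cmpds 23 nl via pintool, brief spin, 2 h ambient incubation.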
# TSHR antagonist: human thyrotropin receptor antagonism; P16473; TSHR-expressing cells, TSH-stimulated cAMP HTRF, 2 h; hits give low values; activity change, negative = inhibition, % at 11.5 µM; 330,000 tested, 0.2% active;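 active means activity change below a set negative limit, meaning inhibition stronger than a set level, cut at about -70% in these data; inconclusive means activity change between two set negative limits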; further: on the % scale 0 is the no-effect control and ±100 the full control effect
# Target sequence (P16473 whole entry, looked up): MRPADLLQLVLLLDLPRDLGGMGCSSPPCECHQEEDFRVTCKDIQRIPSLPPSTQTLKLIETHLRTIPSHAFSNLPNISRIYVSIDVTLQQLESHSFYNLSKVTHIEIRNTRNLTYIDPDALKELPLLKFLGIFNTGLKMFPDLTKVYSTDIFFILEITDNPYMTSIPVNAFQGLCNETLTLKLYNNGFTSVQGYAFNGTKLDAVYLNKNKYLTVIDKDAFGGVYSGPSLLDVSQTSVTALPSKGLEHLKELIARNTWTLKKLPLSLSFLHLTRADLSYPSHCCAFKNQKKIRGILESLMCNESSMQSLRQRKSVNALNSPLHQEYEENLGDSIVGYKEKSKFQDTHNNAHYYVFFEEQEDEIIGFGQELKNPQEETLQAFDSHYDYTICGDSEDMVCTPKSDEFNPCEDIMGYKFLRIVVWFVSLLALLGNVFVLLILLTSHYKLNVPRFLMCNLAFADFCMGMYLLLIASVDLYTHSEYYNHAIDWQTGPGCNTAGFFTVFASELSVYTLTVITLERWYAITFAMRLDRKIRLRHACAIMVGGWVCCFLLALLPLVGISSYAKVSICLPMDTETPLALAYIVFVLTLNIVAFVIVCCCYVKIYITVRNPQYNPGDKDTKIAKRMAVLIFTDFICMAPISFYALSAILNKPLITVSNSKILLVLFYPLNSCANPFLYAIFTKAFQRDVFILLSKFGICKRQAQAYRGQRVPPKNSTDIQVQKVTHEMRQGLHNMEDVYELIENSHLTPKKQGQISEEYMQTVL
#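 Competitive HTRF cAMP read-out (cryptate anti-cAMP antibody, cAMP-d2; 30 min, room temperature) in freshly harvested TSHR cells. Compounds added before TSH at EC80 (4nM final), followed by 2 hours' incubation at 37 deg C.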
# Starred values were filed as active, the others as inactive; ? = inconclusive; nt = not tested or not shown; ! = not confirmed by another sample. Unless noted, the call rests on the fitted dose curve; in most records, active means well fitted curve in the direction sought with a large enough effect; inconclusive means small, poorly fitted or top-dose-only effect, or another doubt; inactive means no such curve, though single readings can be large; an effect the other way counts as inactive or inconclusive.
SMILES,PLK1 PBD block,Vif-APOBEC3G blk,Vif-APOBEC3F blk,VDR inhibitor,TSHR antagonist
NC(=O)O,nt,nt,nt,9%,nt
CCC(C)C(=O)OC1C2CC3=C4CC(=O)OC(c5ccoc5)[C@]4(C)CCC3[C@@](C)(C2=O)C(CC(=O)OC)C1(C)C (some centres not stated),nt,nt,nt,40µM*,nt
O=C(N/N=C/C1C(=O)NC(=S)N(c2ccccc2)C1=O)c1cc(Br)c(O)c(Br)c1 (configuration not stated),3.4µM*,-3%,3%,40µM*,24
N/C(=N\N=C/c1ccc(-c2ccc(O)c(C(=O)O)c2)o1)N[N+](=O)[O-],11µM*,1%,-1%,-9%,8
CCOP(=O)(Nc1ccc2c(c1)C(=NNC(N)=S)c1ccccc1-2)OCC,27µM*,?,-12%,?,nt
O=C1NC(=O)N(c2ccc(Br)cc2)C(=O)/C1=C/c1ccsc1,4.7µM*,-6%,-22%,45µM*,4
O=C1NC(=O)N(c2ccccc2)C(=O)/C1=C\c1ccc([N+](=O)[O-])o1,nt,nt,nt,nt,-7
O=[N+]([O-])NC1=NCN(Cc2ccco2)CN1Cc1ccco1,27µM*,-4%,1%,?,-5
Cc1cccc(N2C(=O)NC(=O)/C(=C\c3cc(C)n(-c4sc5c(c4C#N)CCCC5)c3C)C2=O)c1C,0.75µM*,-24%,2%,16µM*,18
N=C1/C(=C\c2ccc(OC(=O)c3ccccc3Cl)cc2)C(=O)N=C2SC(N3CCOCC3)=NN12,30µM*,-1%,-12%,?,-15
OC12C3C4CC5C6C4C1C6C(C53)N2CCc1cccc(F)c1 (configuration not stated),nt,nt,nt,12%,nt
O=C(O)c1ccc2c(c1)C1C(Cl)C(Sc3ccccc3[N+](=O)[O-])CC1C(c1cccc([N+](=O)[O-])c1)N2 (configuration not stated),19µM*,0%,-1%,7%,4
O=P1(Oc2ccccc2)CC=CC(COC(c2ccccc2)(c2ccccc2)c2ccccc2)O1 (configuration not stated),nt,0%,nt,-16%,nt
Cc1ccc(N2C(=O)NC(=O)/C(=C\c3cccn3C(C)(C)C)C2=O)cc1,?,4%,-2%,-8%,1
CCNC(=O)O/N=C(\C)c1sc(-c2ccccc2)nc1C,24µM*,-10%,3%,-4%,15
CCOc1ccc(-c2cc(C(=O)N3CCN(c4cccc(C(F)(F)F)c4)CC3)c3ccccc3n2)cc1,nt,?,-5%,3%,nt
C[C@@H](N)Cc1cnc[nH]1,4%,1%,6%,79µM*!,-3
CC(=O)N1CC[N+](C)(C)CC1,nt,nt,nt,1%,nt
CC1=NN(c2ccccc2)C(=O)C1/C=C1\C(=O)NC(=O)N(c2ccc(C)c(C)c2)C1=O (configuration not stated),21µM*,-2%,-13%,-9%,8
COc1ccc(S(=O)(=O)Nc2ccccc2OC)cc1N=Nc1c(O)[nH]c(=S)[nH]c1=O,-9%,0%,?,2%,-16
N[C@@]1(C(=O)O)CC[C@H](C(=O)O)C1,nt,nt,nt,9%,nt
Cc1[nH]n(-c2ccccc2)c(=O)c1C(c1ccc([N+](=O)[O-])cc1)c1c(C)[nH]n(-c2ccccc2)c1=O,7.5µM*,9%,1%,?,23
Cc1cc2c(C(F)(F)F)cc(=O)oc2c2c1NCCC2,5%,-3%,-26%,-1%,25
CN1CCC(O)(c2ccc(Cl)cc2)C(C(=O)c2ccc(Cl)cc2)C1 (configuration not stated),4.7µM*,1%,-4%,?,-3
O=C1C(Cl)=C(Cl)C(=O)C(Cl)=C1Cl,nt,nt,nt,0.71µM*,nt
SMILES,PLK1 PBD block,Vif-APOBEC3G blk,Vif-APOBEC3F blk,VDR inhibitor,TSHR antagonist
COc1cc(/C=C2\C(=O)NC(=O)N(CCc3ccc(F)cc3)C2=O)ccc1O,0.75µM*,-12%,?,?,-10
CN(CCOc1ccc(C=C2C(=O)NC(=O)NC2=O)cc1)c1ccccn1,3µM*,-1%,-5%,?,-12
C/C(=N\N1CCCCCC1)c1c(O)n(C)c(=O)n(C)c1=O,nt,nt,nt,nt,-6
CCN1C[C@]2(C)CC[C@H](OC)[C@@]34[C@H]1C1(OCO[C@@]15C[C@H](OC)C1C[C@]3(O)C5[C@H]1OC)[C@@H](O)[C@H]24,nt,nt,nt,6%,nt
CN1C(=O)CCS(=O)(=O)[C@@H]1c1ccc(Cl)cc1,nt,nt,nt,0%,nt
O=C1NC(=O)C2(CCCC2)C(=O)N1,-21%,-5%,0%,-2%,nt
CCC(C)N=Cc1c(O)n(-c2ccccc2)c(=O)[nH]c1=O (configuration not stated),27µM*,-1%,-2%,?,11
Cc1noc(C(=O)Nc2sc3c(c2C#N)CCC3)c1Cl,24µM*,2%,0%,-5%,-21
CC1=CC(=O)NP(=O)(Oc2ccc3ccccc3c2)N1 (configuration not stated),6.7µM*,-1%,-8%,-10%,11
CCCCC/C=C\C/C=C\CCCCCCCCCC(=O)NCCc1ccc(O)c(O)c1,nt,nt,nt,-2%,nt
CC(C)(C)OC(=O)N1CC[C@H]1COc1cnc[c]([Sn]([CH3])([CH3])[CH3])c1,nt,nt,nt,6%,nt
CN(CC(=O)O)C(=O)[C@H](Cc1ccccc1)NC(=O)[C@@H](CCCN=C(N)N)NC(=O)[C@@H](N)Cc1ccc(O)cc1,nt,nt,nt,1%,nt
Cc1cccc(N=Cc2c(O)n(-c3ccccc3C)c(=O)[nH]c2=O)c1,-2%,-4%,-3%,9%,11
CCN(CC)C(=O)Cn1cc(C=C2C(=O)N(C)C(=O)N(C)C2=O)c2ccccc21,30µM*,1%,-11%,-8%,1
CCCCn1c(O)c(C(CC)=NCCc2ccccc2)c(=O)[nH]c1=O,-1%,-5%,2%,-4%,nt
C=C1[C@@H]2C[C@]3(C(CC2=O)[C@]24C5C[C@H]3[C@H]2N(CC)C[C@]5(C)CC[C@@H]4O)[C@@H]1O (some centres not stated),nt,nt,nt,-14%,nt
COCc1cc(C)c(C#N)c(=S)[nH]1,27µM*,-3%,-2%,3%,-1
O=C(O)COc1nc(Cl)c(Cl)cc1Cl,nt,nt,nt,-16%,nt
O=C(NCc1c(-n2cccc2)sc2c1CCCC2)Nc1cccc(C(F)(F)F)c1,nt,-11%,?,21%,nt
CN1C2CCC1CC(OC(=O)c1ccc(Cl)cc1)C2 (configuration not stated),27µM*,2%,0%,-7%,66
CCCC[N+]12C3CC(C(CC)[C@H]1O)[C@@H]1C(O)C4(C[C@@H]12)c1ccccc1N(C)C34 (some centres not stated),nt,nt,nt,1%,nt

# Screening results deposited in PubChem BioAssay by National Center for Advancing Translational Sciences (NCATS).
